Reference: the supplement of paper PMC8975748
Where a name gives a salt, the structure may show the parent alone. ± gives the standard deviation of the averaged measurements.

Legend:
[1] = system: Saccharomyces cerevisiae BY4741 SeMeCo community; assay: mean cell size (pixel area) (pixels); higher = larger cells; details: 10 µM; 24 h; SM minimal medium
In short: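 The test system was a fluorescent Saccharomyces cerevisiae BY4741 community with four plasmids, each restoring one auxotrophy and carrying a fluorescent marker. Cells were grown for 24 h in SM medium with drug at a final 10 µM in 384-well plates, then fixed with paraformaldehyde and imaged by automated confocal microscopy for Harmony analysis of mean cell pixel area per well. Values represent the average of 3 replicates. Same SeMeCo high-content imaging drug screen: Selleck FDA-approved drugs at 10 µM, 24 h in SM medium, 384-well plates, 3 replicates.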

[2] = system: Saccharomyces cerevisiae BY4741 SeMeCo community; assay: z-score of prototroph abundance vs DMSO median; higher = larger share of this subpopulation than in DMSO controls; details: 10 µM; 24 h; SM minimal medium; subpopulation (auxotrophy): Prototroph
In short: (§1)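 Scoring was based on each subpopulation's abundance, expressed as a z-score against the vehicle-well median. A Saccharomyces cerevisiae BY4741 community with four plasmids, each restoring one auxotrophy and encoding a distinct fluorescent protein, was pre-grown overnight to OD600 1.0, diluted to 0.3, and added at 70 µl to 384-well plates acoustically predosed with library drugs (10 µM final). It then grew 24 h in minimal SM medium before paraformaldehyde fixation and automated confocal microscopy, with single-auxotroph fluorescent strains setting thresholds and autofluorescence correction.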

[3] = system: Saccharomyces cerevisiae BY4741 SeMeCo community; assay: z-score of subpopulation abundance vs DMSO median, subpopulation auxotrophic for M; higher = larger share of this subpopulation than in DMSO controls; details: 10 µM; 24 h; SM minimal medium; subpopulation (auxotrophy): M
In short: as §1

[4] = system: Saccharomyces cerevisiae BY4741 SeMeCo community; assay: z-score of subpopulation abundance vs DMSO median, subpopulation auxotrophic for L; higher = larger share of this subpopulation than in DMSO controls; details: 10 µM; 24 h; SM minimal medium; subpopulation (auxotrophy): L
In short: as §1

[5] = system: Saccharomyces cerevisiae BY4741 SeMeCo community; assay: z-score of subpopulation abundance vs DMSO median, subpopulation auxotrophic for U; higher = larger share of this subpopulation than in DMSO controls; details: 10 µM; 24 h; SM minimal medium; subpopulation (auxotrophy): U
In short: as §1

[6] = system: Saccharomyces cerevisiae BY4741 SeMeCo community; assay: z-score of subpopulation abundance vs DMSO median, subpopulation auxotrophic for H; higher = larger share of this subpopulation than in DMSO controls; details: 10 µM; 24 h; SM minimal medium; subpopulation (auxotrophy): H
In short: as §1

[7] = system: Saccharomyces cerevisiae BY4741 SeMeCo community; assay: z-score of subpopulation abundance vs DMSO median, subpopulation auxotrophic for LU; higher = larger share of this subpopulation than in DMSO controls; details: 10 µM; 24 h; SM minimal medium; subpopulation (auxotrophy): LU
In short: as §1

[8] = system: Saccharomyces cerevisiae BY4741 SeMeCo community; assay: z-score of subpopulation abundance vs DMSO median, subpopulation auxotrophic for HM; higher = larger share of this subpopulation than in DMSO controls; details: 10 µM; 24 h; SM minimal medium; subpopulation (auxotrophy): HM
In short: as §1

[9] = system: Saccharomyces cerevisiae BY4741 SeMeCo community; assay: z-score of subpopulation abundance vs DMSO median, subpopulation auxotrophic for HU; higher = larger share of this subpopulation than in DMSO controls; details: 10 µM; 24 h; SM minimal medium; subpopulation (auxotrophy): HU
In short: as §1

[10] = system: Saccharomyces cerevisiae BY4741 SeMeCo community; assay: z-score of subpopulation abundance vs DMSO median, subpopulation auxotrophic for UM; higher = larger share of this subpopulation than in DMSO controls; details: 10 µM; 24 h; SM minimal medium; subpopulation (auxotrophy): UM
In short: as §1

[11] = system: Saccharomyces cerevisiae BY4741 SeMeCo community; assay: z-score of subpopulation abundance vs DMSO median, subpopulation auxotrophic for HL; higher = larger share of this subpopulation than in DMSO controls; details: 10 µM; 24 h; SM minimal medium; subpopulation (auxotrophy): HL
In short: as §1

[12] = system: Saccharomyces cerevisiae BY4741 SeMeCo community; assay: z-score of subpopulation abundance vs DMSO median, subpopulation auxotrophic for HLU; higher = larger share of this subpopulation than in DMSO controls; details: 10 µM; 24 h; SM minimal medium; subpopulation (auxotrophy): HLU
In short: as §1

[13] = system: Saccharomyces cerevisiae BY4741 SeMeCo community; assay: z-score of subpopulation abundance vs DMSO median, subpopulation auxotrophic for HLM; higher = larger share of this subpopulation than in DMSO controls; details: 10 µM; 24 h; SM minimal medium; subpopulation (auxotrophy): HLM
In short: as §1

[14] = system: Saccharomyces cerevisiae BY4741 SeMeCo community; assay: z-score of subpopulation abundance vs DMSO median, subpopulation auxotrophic for HUM; higher = larger share of this subpopulation than in DMSO controls; details: 10 µM; 24 h; SM minimal medium; subpopulation (auxotrophy): HUM
In short: as §1

[15] = system: Saccharomyces cerevisiae BY4741 SeMeCo community; assay: z-score of subpopulation abundance vs DMSO median, subpopulation auxotrophic for LUM; higher = larger share of this subpopulation than in DMSO controls; details: 10 µM; 24 h; SM minimal medium; subpopulation (auxotrophy): LUM
In short: as §1

[16] = system: Saccharomyces cerevisiae BY4741 SeMeCo community; assay: z-score of subpopulation abundance vs DMSO median, subpopulation auxotrophic for HLUM; higher = larger share of this subpopulation than in DMSO controls; details: 10 µM; 24 h; SM minimal medium; subpopulation (auxotrophy): HLUM
In short: as §1

[17] = system: Saccharomyces cerevisiae BY4741 SeMeCo community; assay: z-score of subpopulation abundance vs DMSO median, subpopulation auxotrophic for LM; higher = larger share of this subpopulation than in DMSO controls; details: 10 µM; 24 h; SM minimal medium; subpopulation (auxotrophy): LM
In short: as §1

| Compound | mean cell size [1] | z-score of prototroph abundance [2] | z-score of subpopulation abundance [3] | z-score of subpopulation abundance [4] | z-score of subpopulation abundance [5] | z-score of subpopulation abundance [6] | z-score of subpopulation abundance [7] | z-score of subpopulation abundance [8] | z-score of subpopulation abundance [9] | z-score of subpopulation abundance [10] | z-score of subpopulation abundance [11] | z-score of subpopulation abundance [12] | z-score of subpopulation abundance [13] | z-score of subpopulation abundance [14] | z-score of subpopulation abundance [15] | z-score of subpopulation abundance [16] | z-score of subpopulation abundance [17] |
| --- | --- | --- | --- | --- | --- | --- | --- | --- | --- | --- | --- | --- | --- | --- | --- | --- | --- |
| CN(C)CCc1c[nH]c2ccc(C[C@H]3COC(=O)N3)cc12 [Zolmitriptan] | 12.5 ± 0.18 | 0.27 | -0.23 | 0.2 | -0.08 | -0.77 | -0.9 | -1.06 | -1.01 | -0.65 | 0.28 | 0.09 | -0.12 | -0.45 | -0.64 | 0.15 |  |
| C=C[C@H]1CN2CC[C@H]1C[C@@H]2[C@@H](O)c1ccnc2ccc(OC)cc12 [Quinidine sulfate] | 12.4 ± 0.13 | -1.18 | 1.1 | 2.41 | -1.29 | 0.89 | 0.61 | 1.23 | -0.47 | 0.08 |  | 1.39 | 1.12 | 0.61 | 1.53 | 2.36 |  |
| CC#C[C@]1(O)CC[C@H]2[C@@H]3CCC4=CC(=O)CCC4=C3[C@@H](c3ccc(N(C)C)cc3)C[C@@]21C [Mifepristone] | 12.3 ± 0.19 | -1.1 | 0.43 | 1.02 | -0.36 | 1.2 | 0.63 | 1.66 | 0.29 | 0.64 | 1.2 | 0.41 | 0.44 | 1.71 | 0.67 | -0.67 |  |
| COc1cccc(CCc2ccccc2OCC(CN(C)C)OC(=O)CCC(=O)O)c1 (stereo unspecified) [Sarpogrelate hydrochloride] | 12.3 ± 0.35 | 0.79 | -0.54 | -0.31 | -0.21 | -0.59 | -0.09 | -0.54 | -0.27 | 0.14 |  | -0.99 | -0.89 | -0.04 |  | -0.48 |  |
| CC/C(=C(/CC)c1ccc(O)cc1)c1ccc(O)cc1 [Diethylstilbestrol] | 12.85 ± 0.035 | 1.5 | 0.52 | -0.38 | -1.17 | 0.17 | -1.48 | -0.17 | -1.29 | -1.59 |  | -1.06 | -0.67 | -1.46 | -1.01 | -1.31 |  |
| CN1CCN(CCCN2c3ccccc3Sc3ccc(Cl)cc32)CC1 [Prochlorperazine dimaleate salt] | 12.4 ± 0.15 | -0.98 | 0.75 | 0.41 | -0.36 |  | -0.07 | 1.58 |  | 0.65 | 0.69 | 0.49 | 0.12 | 1.51 | 1.88 | 0.48 |  |
| Cc1c(OCC(F)(F)F)ccnc1C[S+]([O-])c1nc2ccccc2[nH]1 (stereo unspecified) [Lansoprazole] | 12.5 ± 0.14 | -0.04 | -0.85 | 1.12 | -0.71 |  | -0.54 | -0.45 | 0.54 | -1.1 | 2.01 | 0.76 | 0.03 | -0.3 | 1.02 | 1.37 |  |
| COc1ccccc1N1CCN(CCCNc2cc(=O)n(C)c(=O)n2C)CC1 [Urapidil HCl] | 12.49 ± 0.088 |  | -0.32 | -1 | 1.09 | -0.78 | 0.29 | -0.81 | 0.01 | 0 |  | -0.11 | -0.67 | -0.59 | -0.71 | -0.28 |  |
| NC(=O)c1cn(Cc2c(F)cccc2F)nn1 [Rufinamide] | 12.2 ± 0.16 | -0.37 | 0.02 | 1.41 | -0.6 | 0.5 | 0.45 |  | -0.24 | -0.01 | 0.55 | 0.55 | 0.38 | 0.45 | 0.43 |  | 0.7 |
| C[C@@H](O)[C@H]1C(=O)N2C(C(=O)O)=C(S[C@@H]3CN[C@H](C(=O)Nc4cccc(C(=O)O)c4)C3)[C@H](C)[C@H]12 [Ertapenem sodium] | 11.9 ± 0.17 | 0.33 | 0.04 | -0.78 | -0.15 |  | -0.01 | -0.22 |  | 0.16 | 0.1 | -1.03 | -0.62 | 0 | -0.18 | -0.21 |  |
| CN(C)CC/C=C1/c2ccccc2Sc2ccc(Cl)cc21 [Chlorprothixene] | 12.2 ± 0.36 | 0.08 | 0.73 | -0.89 | 0.62 | -1 | -0.59 | -0.62 | 0.13 |  | -0.06 | -0.48 | -0.36 | -0.32 | -0.1 | -0.55 |  |
| CCn1cc(C(=O)O)c(=O)c2cc(F)c(N3CCNCC3)nc21 [Enoxacin] | 12.3 ± 0.26 | 0.22 | -0.85 | 1.22 | -0.4 | -0.39 | 0.6 | -1.07 | -0.82 | -0.47 | 0.3 | 0.23 | -0.64 | -0.01 | 0.62 | 0.48 |  |
| Cc1cc(=O)n(-c2ccccc2)n1C [Antipyrine] | 12.6 ± 0.13 | 0.87 | 0.62 | -0.59 | -0.44 | -1.04 | -0.69 | -0.59 | -0.64 | -1.23 | -0.85 | -0.53 | -0.18 | -0.77 | 0.02 | -0.47 |  |
| Nc1c(CC(=O)O)cccc1C(=O)c1ccccc1 [Amfenac Sodium Monohydrate] | 12.78 ± 0.078 | 0.49 | 0.25 | -0.33 | 0.11 | -0.38 | -0.63 | 1.16 | -0.95 | -0.16 | -0.27 | 0.63 | 2.36 | 0.74 | -0.56 | 0.57 |  |
